Screening results deposited in PubChem by several laboratories.
NF-kB neuron act: NF-kB expression increase, human neuronal cells. NF-kB reporter expression; active compounds read high. fold change at 12.5 µM. hit rate 1.6% among 190,000. AID 1239; in the data active = fold change above about 3.3
APP 5'UTR act: activates APP 5'UTR luciferase reporter. SH-SY5Y APP 5'UTR luciferase reporter, luminescence; zero percent = DMSO vehicle wells. activation, % at 2 µM. hit rate 1% among 190,000;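 active = activation above a set limit, based on mean plus 3 SD of controls, cut at about 140% in these data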
hgDAF-12 ag: activates the H. glycines DAF-12 receptor ligand-binding domain. HEK293 GAL4-hgDAF12 UAS-luciferase reporter, agonist luminescence; normalized to butyrate control. activation, % at 6.8 µM. hit rate 1.8% among 370,000. AID 687014;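 active = activation above a cutoff set at the mean of all screened compounds plus 3 SD, cut at about 10% in these data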
ssDAF12 agonist: activators of S. stercoralis DAF-12 nuclear receptor | activation, % at 6.8 µM | HEK293 ssDAF-12/GRIP1 lit1-tk-luc reporter, luminescence; % of 3 µM dafachronic acid response | hit rate 1% among 370,000 | AID 652126;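 active = activation above the mean over all tested compounds plus 3 SD, cut at about 0.9% in these data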
hcDAF12 agonist: activates DAF-12 receptor from parasite H. contortus | hit rate 1.4% among 370,000 | activation, % at 6.8 µM | HEK293 hcDAF-12 lit1-tk-luc reporter, luminescence; 0% DMSO, 100% Δ7-dafachronic acid | AID 652067;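 active = activation above the mean of all tested compounds plus 3 SD, cut at about 5.5% in these data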
A number is an active result; . = inactive; / = no result given. In the library only some 3.4% were active in any assay of this set; here they are far more common.

SMILES	NF-kB neuron act	APP 5'UTR act	hgDAF-12 ag	ssDAF12 agonist	hcDAF12 agonist
Clc1ccc(CSc2nnc(-c3ccc4c(c3)OCO4)o2)cc1	.	.	.	.	.
COC(=O)[C@]12C[C@H](CC(=O)NCCCCc3ccccc3)C(=O)N(Cc3cccc4ccccc34)C1=C[C@H](C(C)C)O[C@@H]2C1CC1	/	/	.	1.3	.
Cc1cccc(NC(=O)Nc2nc3ncccn3c2-c2ccccc2)c1	/	/	.	.	.
COC(=O)c1ccc(COc2ccccc2/C=C(\C#N)C(=O)Nc2ccc(C)cc2)cc1	.	.	10.7	.	.
CCOC(=O)[C@@]12CCCC3=C1N(CCC3)C(=O)[C@H]2CC(=O)NCCCCc1ccccc1	/	/	.	.	.
COc1ccc(CSc2nnc3[nH]c(=O)cc(N)n23)cc1	.	.	.	3.7	.
O=c1c2c3c(sc2nc2n1CCCCC2)CCCC3	4.1	.	.	.	.
CN(C)C(=S)c1ccc(N(C)C)cc1	.	.	.	.	.
O=C(NCCc1c[nH]c2ccccc12)OCc1cn(Cc2ccccc2C(F)(F)F)nn1	/	/	.	.	.
Cn1c(N/N=C/c2c[nH]c3ccccc23)nc2ccccc21	.	.	.	.	5.6
Cc1cc(C(=O)COC(=O)c2ccc(NC(=O)CC#N)cc2)c(C)n1C1CC1	/	/	.	.	.
O=C1CCCCC1Sc1nnc(-c2ccc3c(c2)OCO3)o1 (stereo not drawn)	.	177.6	.	.	.
Oc1ccc(-c2csc(Nc3ncccn3)n2)cc1O	12.2	.	.	.	.
COCCn1c(C)cc(C(=O)CSc2nc3ccccc3c(=O)n2Cc2ccco2)c1C	.	181	.	.	.
CCOC(=O)C1C(c2cccnc2)NC(=O)NC1(O)C(F)(F)F (stereo not drawn)	.	.	.	.	.
COc1ccc(C(=O)NNC(=O)c2cc3ccccc3cc2O)cc1	/	/	.	.	.
O=C1N(c2ccccc2)CCN1c1ccccc1	/	/	11	.	.
O=C(CCCN1C(=O)/C(=C\c2ccccc2)SC1=S)Nc1ccc(C(=O)O)cc1	/	/	.	.	.
O=C(CC1CCCC1)N[C@H](C(=O)N1CCC[C@H]1C(=O)NCCc1ccccc1Cl)c1ccccc1	/	/	.	.	.
COC(=O)c1cc(NC(=O)/C=C/c2ccccc2)ccc1O	.	.	11	.	.
O=C(O)c1ccc2nc(-c3ccccc3)sc2c1	9.1	.	.	.	.
C[C@H](O)[C@@H]1CN2CCc3c([nH]c4cccc(-c5ccccc5)c34)[C@@H]2C[C@@H]1N(C)C(=O)C1CCCCC1	/	/	.	.	.
COC(=O)[C@]12C[C@H](CC(=O)N3CCCC3)C(=O)N(Cc3cccc4ccccc34)C1=C[C@H](C(C)C)O[C@@H]2C1CC1	/	/	.	.	.
Cc1ccc(OC(=O)c2cccc(S(=O)(=O)N3CCCC3)c2)c(-n2nc3ccccc3n2)c1	3.54	.	11.3	.	.
O=C1c2ccccc2C(=O)N1CN(C(=O)COc1ccc(Cl)cc1Cl)c1cccc(F)c1	.	.	.	.	5.9
SMILES	NF-kB neuron act	APP 5'UTR act	hgDAF-12 ag	ssDAF12 agonist	hcDAF12 agonist
CN(C)c1cccc(/C=C2\CC3(OC(=O)c4cccc(F)c4)CCCN2C3)c1 (stereo not drawn)	/	/	.	.	.
Cc1cccc(OCC(=O)Nc2cc(C)ccc2O)c1	.	.	.	1.1	.
O=C(N/N=C/c1ccc[nH]1)c1ccc2c(c1)OCO2	.	.	10.8	.	.
Cc1cccc(CNC(=O)NC2CCCCN(Cc3cccc(Cl)c3)C2=O)c1 (stereo not drawn)	/	/	.	.	.
C#CCNC(=O)C[C@H]1C(=O)N(CCCOC)C2=CCCC[C@@]21C(=O)OCC	/	/	.	.	.
O=C(Cn1nnc(-c2ccc(N3CCOCC3)cc2)n1)c1ccccc1	/	/	.	.	.
O=C(OCC(=O)c1c[nH]c2ccccc12)c1cncc(Br)c1	/	/	.	.	.
CCC/C=N/NC(=O)c1ccc(F)cc1	.	.	.	.	.
COc1ccc(-c2cc(C(=O)NN=Cc3cccn3C)[nH]n2)cc1	/	/	.	.	.
CCOC(=O)Nc1nc(-c2ccccc2)c(C(=O)c2ccc(Cl)cc2)s1	3.87	.	.	.	.
NNC(=O)c1nnsc1-c1csnn1	/	/	10	.	.
COc1cccc(-c2cc(C(=O)Nc3ccccc3)c3ccccc3n2)c1	/	/	.	.	.
CC(=O)N1CCc2cc(S(=O)(=O)NCCC(=O)N(C)C3CCCCC3)ccc21	/	/	.	.	.
CCC[C@H]1[C@@H](NC(=O)C(c2ccccc2)c2ccccc2)CC[C@@]23CCCN2C(=O)CCC[C@@H]13	/	/	.	.	.
Cc1ccc2c(=O)n3c(nc2c1)C(Cc1ccccc1)NC(=O)c1cc2ccccc2cc1-3 (stereo not drawn)	/	/	.	1.2	.
CC(=O)OC12CCCN(C1)/C(=C/c1ccccc1)C2 (stereo not drawn)	/	/	.	.	.
COc1ccc(N=C2C(=S)N(c3ccc(OC)cc3)C(=NS(=O)(=O)c3ccccc3)N2c2ccccc2)cc1	/	/	13.2	.	.
COc1cccc(C(=O)N/N=C(/CCC(=O)O)c2ccccc2)c1	.	.	12	.	.
COc1ccc(/C=C2\S/C(=N/S(=O)(=O)c3cccs3)NC2=O)cc1	.	.	.	.	.
CCN(CC)c1ccc(/C=N/NC(=O)c2ccc([N+](=O)[O-])cc2)cc1	.	.	.	.	.
Cc1ccc2c(c1)C(N1CCCC1=O)CC(c1ccco1)N2 (stereo not drawn)	3.72	.	10.7	.	5.7
Cc1cnc(NC(=O)c2cccs2)s1	/	/	12.1	.	6.2
Cc1cc(C)cc(N(CC(=O)NC2CCC(C)CC2)S(=O)(=O)c2ccc(Br)s2)c1 (stereo not drawn)	/	/	.	.	.
O=C(CSc1ccccc1F)Nc1ccc(N2CCOCC2)cc1	/	/	12	.	.
Cc1[nH]n(-c2ccccc2)c(=O)c1C=NC1CCCCCC1	.	.	.	.	.
SMILES	NF-kB neuron act	APP 5'UTR act	hgDAF-12 ag	ssDAF12 agonist	hcDAF12 agonist
Nc1ccc2nc(-c3ccccc3)[nH]c2c1	.	.	.	1.7	.
COc1ccc(CCc2ccnc3ccccc23)cc1	/	/	.	.	.
CC(=O)c1c(C)[nH]c(C(=O)NCCC2=CCCCC2)c1C	3.5	.	.	.	.
COc1ccc(C(=O)Nc2cccc(C)c2)cc1	6	142	11	.	.
Cc1ccc2[nH]c(O)c(N=Nc3ccccc3C)c2c1	/	/	.	.	.
COc1cccc(-n2c(N)c(-c3nc4ccccc4[nH]3)sc2=S)c1	.	.	.	.	.
Clc1ccc(-c2nnc(N3CCCC3)nn2)cc1	4.6	.	.	.	.
O=C(Nc1cccc(Br)c1)c1ccc(OC2CSC2)cc1	.	149	/	/	/
c1ccc2sc(-c3ccc4c(c3)OCO4)nc2c1	6.3	168	/	/	/
CN(CC(=O)Nc1cccc(F)c1)C(=O)c1cccc(S(=O)(=O)N2CCN(Cc3ccccc3)CC2)c1	/	/	.	11	.
Cc1cc(C(=O)NCCC2=CCCCC2)ccc1[N+](=O)[O-]	.	.	11	.	.
CCOC(=O)Cn1c(=O)c(-c2cc(Br)ccc2N)nc2ccccc21	/	/	.	.	.
Cc1cccn2cc(-c3ccccc3)nc12	4.3	154	13	1.1	.
COC(=O)[C@]12C[C@H](CC(=O)NCc3ccccc3)C(=O)N(Cc3cccc4ccccc34)C1=C[C@H](C(C)C)O[C@@H]2C1CC1	/	/	.	.	.
CC(=O)N1CCN(c2ccc(NC(=O)c3ccc4ccccc4c3)cc2)CC1	/	/	.	.	.
